Source: PubChem BioAssay
AI-2 QS modul = Vibrio harveyi AI-2 quorum sensing modulators, primary screen, JMH597 strain, luminescence/OD600 ratio | Vibrio harveyi JMH597 AI-2 luminescence/OD600 ratio, 9 h; active compounds read low; strain lacks LuxN and CqsS sensors; 0 = neutral-control median | activity change, % at 7.5 µM | 300,000 tested, 0.4% active | AID 2094, 2009; in the data active = activity change below about -75%, passing the limit was not always enough;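 note: luminescence divided by OD600 gain over 9 h not by final OD600 alone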
HIF activator = HIF pathway transcriptional activators, primary screen, cell-based, U2OS HRE-luciferase, luminescence; 300,000 tested, 0.32% active; activation, % at 7.5 µM (by protocol); U2OS HRE-luciferase reporter; normalized: DMSO 0%, desferrioxamine 100%;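 active = mean activation of at least 10% of the iron chelator positive control signal, with at least half of replicates also reaching 10%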
Mot1-301 SUMO = yeast Mot1-301 growth rescue at high temperature, primary screen, SUMOylation pathway inhibitor project, S. cerevisiae, ATP luminescence, 38.5C; growth rescue, % at 18.8 µM; 320,000 tested, 1% active; AID 2716, 2010; S. cerevisiae Mot1-301 growth rescue; percent above DMSO median, 100 means doubled;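 active = every valid replicate shows activation above 250% relative to neutral control wells; inactive = the rest, any valid replicate at or below 250%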;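 note: OY570 slx delta 5 strain wells were the positive control but not used for scaling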
ALR inh = inhibitors of human ALR sulfhydryl oxidase, primary screen, biochemical, H2O2 detection, HRP-luminol luminescence, single point. FAD-linked sulfhydryl oxidase ALR (Homo sapiens), P55789. purified ALR, DTT oxidation. inhibition, % (concentration not given with the values). 290,000 tested, 3.8% active. AID 485317, 2010;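 active = mean replicate inhibition above about 79%, with every replicate also reaching it, limit read from the data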
Target sequence (P55789 whole entry, looked up): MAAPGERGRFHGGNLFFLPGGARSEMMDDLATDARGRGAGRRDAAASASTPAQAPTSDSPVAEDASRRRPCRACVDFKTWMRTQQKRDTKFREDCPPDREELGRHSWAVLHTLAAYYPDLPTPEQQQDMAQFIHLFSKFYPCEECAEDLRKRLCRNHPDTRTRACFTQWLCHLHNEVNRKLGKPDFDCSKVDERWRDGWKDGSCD
Active calls of the source: *. Only some compounds are listed: those with a hit (about 4.8% of all), similar ones and a draw of the others.

CC(C(=O)Nc1ccc(Cl)cc1Cl)N1C(=O)NC2(CCCCCCC2)C1=O (stereo unspecified) was read as Mot1-301 SUMO 27.1 and ALR inh 5.4.
`O=C(COC(=O)/C=C/c1cccc(Br)c1)NC1CCCC1` gave Mot1-301 SUMO 14.8 and ALR inh -0.8.
Screening COc1ccc(N=Cc2nc(-c3ccco3)oc2O)cc1 returned AI-2 QS modul 2.7, HIF activator 1.9, Mot1-301 SUMO -3.9 and ALR inh 91.5*.
Screening O=C(COC(=O)c1cc(S(=O)(=O)N2CCOCC2)ccc1O)Nc1cc(S(=O)(=O)N2CCCC2)ccc1Cl returned AI-2 QS modul 19.0, HIF activator -0.3, Mot1-301 SUMO 352.3* and ALR inh -3.1.
Screening Cc1ccc(Oc2nc3ccccn3c(=O)c2/C=C(\C#N)C(=O)NC2CCS(=O)(=O)C2)c(C)c1 (stereo unspecified) returned AI-2 QS modul 21.3, HIF activator 0.6, Mot1-301 SUMO -7.5 and ALR inh 83.8*.
COCCN(C(=O)COC(=O)CCCOc1ccccc1)c1c(N)n(Cc2ccccc2)c(=O)[nH]c1=O was read as AI-2 QS modul 32.7, HIF activator -0.4, Mot1-301 SUMO 11.6 and ALR inh -4.2.
`CCOc1cc(/C=C2/NC(=O)NC2=O)cc([N+](=O)[O-])c1O` gave AI-2 QS modul 9.3, HIF activator -0.2, Mot1-301 SUMO 1.4 and ALR inh 93.8*.
Screening CC(=O)Nc1ccc(NC(=O)C(C)OC(=O)c2ccc(S(=O)(=O)N3CCCCCC3)cc2)cc1 (stereo unspecified) returned Mot1-301 SUMO -9.3 and ALR inh -0.6.
For CC(=O)Nc1ccc(Cl)c(C(N)=O)c1 the results were AI-2 QS modul 16.9, HIF activator -0.5, Mot1-301 SUMO -3.9 and ALR inh -7.6.
CCCCc1nnc(NC(=O)c2ccc(N3CCCC3=O)cc2)s1 was read as AI-2 QS modul 7.5, HIF activator -19.2, Mot1-301 SUMO 1.5 and ALR inh -5.6.
O=S(=O)(C/C(=C/CO)S(=O)(=O)c1ccccc1)c1ccccc1 was read as AI-2 QS modul -23.7, HIF activator -1.5, Mot1-301 SUMO -4.6 and ALR inh 98.6*.
For CC(C)c1ccc(NC2CCCN(C(=O)CCN3CCCCC3=O)C2)cc1 (stereo unspecified) the results were AI-2 QS modul 8.2, HIF activator -0.3, Mot1-301 SUMO -18.6 and ALR inh 97.5*.
Screening O=C(O)/C=C/C(=O)NNC(=O)c1ccccc1Br returned AI-2 QS modul 19.8, HIF activator -0.3, Mot1-301 SUMO -14.1 and ALR inh 30.2.
Screening Cc1ccsc1/C=C1/SC(N2CC(C)OC(C)C2)=NC1=O (stereo unspecified) returned AI-2 QS modul 25.2, HIF activator 0.3, Mot1-301 SUMO -2.2 and ALR inh 99.1*.
`COC(=O)C1=C(C)N(Cc2ccccc2)C(=NCc2cccc(C(F)(F)F)c2)N[C@H]1c1cccc(F)c1` gave AI-2 QS modul 23.1, HIF activator -3.1, Mot1-301 SUMO -65.9 and ALR inh -21.9.
For C=CCC1NS(=O)(=O)OC(CCc2ccccc2)C1O (stereo unspecified) the results were AI-2 QS modul 15.5, HIF activator -0.1, Mot1-301 SUMO 3.8 and ALR inh -7.4.
Screening O=C(NCCC1=CCCCC1)c1ccc(-n2cncn2)c([N+](=O)[O-])c1 returned AI-2 QS modul 16.6, HIF activator 0.1, Mot1-301 SUMO -0.1 and ALR inh -7.8.
Screening COC(=O)c1nc(NC(=O)c2cc(OC)c(OC)c(OC)c2)n[nH]1 returned AI-2 QS modul 0.8, HIF activator -0.2, Mot1-301 SUMO -11.0 and ALR inh 98.0*.
`O=C(CCl)N=c1sccn1Cc1ccc(Cl)cc1Cl` gave AI-2 QS modul 21.7, HIF activator 0.2, Mot1-301 SUMO -15.7 and ALR inh 94.8*.
For O=S(=O)(c1cccc(-c2csc(-c3cccnc3)n2)c1)N1CCOCC1 the results were AI-2 QS modul 21.1, HIF activator -0.3, Mot1-301 SUMO -0.7 and ALR inh 99.2*.
O=C(c1cc(C2CC2)on1)N1CCN(c2ccccc2)CC1 was read as AI-2 QS modul 22.8, HIF activator 1.1, Mot1-301 SUMO -9.4 and ALR inh 85.8*.
c1ccc(SCc2cn3cccnc3n2)nc1 was read as AI-2 QS modul 17.3, HIF activator -0.7, Mot1-301 SUMO 714.7 and ALR inh -0.6.
For O=C(COC(=O)c1ccc(O)cc1O)NC1CC1 the results were Mot1-301 SUMO 2.7 and ALR inh 13.1.
Screening Cc1cc(C)nc(Nc2n[nH]c(-c3ccc(N)cc3)n2)n1 returned AI-2 QS modul 8.1, HIF activator 1.6, Mot1-301 SUMO 3.0 and ALR inh 98.9*.
